# Compound activity deposited in PubChem BioAssay by The Scripps Research Institute Molecular Screening Center.
# Only a selection was taken, and hits are over-represented in it overall.
# TbREL1 primary = TbREL1 inhibition, primary screen; P86926; TbREL1 RNA ligation, FRET fluorescence; inhibition, % at 9.66 µM; 89,000 tested, 0.49% active; AID 1117264;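 active means inhibition above the mean inhibition across all screened compounds plus 3 SD, cut at about 11% in these data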
# Target sequence (P86926 whole entry, looked up): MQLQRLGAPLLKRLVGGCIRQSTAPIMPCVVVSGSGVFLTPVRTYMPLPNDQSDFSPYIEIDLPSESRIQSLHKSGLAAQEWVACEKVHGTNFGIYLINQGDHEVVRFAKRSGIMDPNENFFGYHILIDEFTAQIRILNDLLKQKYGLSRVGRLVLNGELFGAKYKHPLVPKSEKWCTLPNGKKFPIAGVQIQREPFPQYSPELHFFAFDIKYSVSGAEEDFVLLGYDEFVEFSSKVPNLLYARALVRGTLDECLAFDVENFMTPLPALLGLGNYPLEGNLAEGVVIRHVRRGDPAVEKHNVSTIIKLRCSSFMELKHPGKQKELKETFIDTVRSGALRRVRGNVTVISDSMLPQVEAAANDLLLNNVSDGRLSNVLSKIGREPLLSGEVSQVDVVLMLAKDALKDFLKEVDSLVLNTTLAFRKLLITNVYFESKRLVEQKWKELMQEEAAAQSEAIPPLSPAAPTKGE
# TbREL1 confirm = TbREL1 inhibition, confirmation. TbREL1 RNA ligation, FRET fluorescence. shares compounds with TbREL1 primary. 390 tested, 37% active. inhibition, % at 9.66 µM;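 active means mean inhibition across replicates above a set limit taken from the earlier primary screen, cut at about 11% in these data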
# Hits are given with their value; i = inactive.
SMILES,TbREL1 primary,others
COC(=O)c1cc(-c2ccc(C)cc2)c(=O)n2c1CCC2,i,
COc1cc(C(=O)N2CCN(c3cccc(C)c3C)CC2)ccc1OCC(=O)N1CCOCC1,12.6,TbREL1 confirm=i
C[C@@H](NC(=O)Cn1cnc2c(OCc3ccccc3)ncnc21)c1cccc2ccccc12,i,
COC(=O)N(C)C[C@H]1OCc2cn(nn2)CCCC(=O)N([C@@H](C)CO)C[C@@H]1C,i,
COc1cccc(Cn2c(C(C)n3c(C)nc4ccccc43)nc3ccccc32)c1 (centres undefined),i,
O=C(Nc1ccc(F)c(Cl)c1)c1ccccc1,i,
COCCNC(=O)c1c(N)[nH]c(C(=O)c2ccc(Br)cc2)c1-c1c(OC)ccc2ccccc12,i,
COc1ccc(OC)c(-c2cc(C(=O)N3CCOCC3)no2)c1,100,TbREL1 confirm=i
Nn1c(SCC(=O)Nc2cccc3ccccc23)nnc1-c1cc(-c2ccccc2)n[nH]1,i,
Oc1ccc(CNc2ccc(C(F)(F)F)cc2F)c2cccnc12,12.6,TbREL1 confirm=i
COC(=O)[C@]12C[C@H](CC(=O)NCCCN3CCCC3=O)C(=O)N(Cc3cccc4ccccc34)C1=C[C@H](C1CCCC1)O[C@@H]2C,i,
COc1ccc(-c2cnc(N)n2CC2CCCO2)cc1 (centres undefined),i,
Cc1ccc(C(=O)C2CCN(CC(=O)N3CC(C)CC(C)C3)CC2)cc1 (centres undefined),i,
O=C(NCC1COCCO1)C1CCN(S(=O)(=O)c2cccc3ccccc23)CC1 (centres undefined),i,
O=S1(=O)c2c(cccc2N2CCC[C@@H]2CO)O[C@@H]2CCN1C2,i,
O=C(O)c1ccc([N+](=O)[O-])cc1,i,
Oc1ccc(CNc2ccccc2F)c2cccnc12,i,
COCCCNCCOc1ccc(C)cc1[N+](=O)[O-],i,
COc1ccc2[nH]c3c(c2c1)CCN[C@]31C(=O)Nc2ccccc21,i,
O=C(C1CCCN1S(=O)(=O)c1cccc2ccccc12)N1CCN(c2ccccc2)CC1 (centres undefined),i,
Cc1ccc(-n2c(SCC(=O)Nc3ccccc3-c3ccccc3)nnc2-c2ccco2)cc1,i,
c1ccc(-c2nn(Cc3ncco3)c3ccccc23)cc1,i,
O=C(O)c1cc(Sc2ccc(Br)cc2)nc2ccccc12,i,
O=C(O)c1cccc(NS(=O)(=O)c2cccc3cccnc23)c1,i,
CCN1C(=NCC(C)C)N[C@@H](c2cccc(C(F)(F)F)c2)C(C(=O)OC)=C1C,i,
SMILES,TbREL1 primary,others
COc1ccc(CCNC(=O)C2CCCN(Cc3nc(-c4ccccc4C)oc3C)C2)cc1OC (centres undefined),i,
CCCCCCC(=O)NC1CCCCN(C)C1=O (centres undefined),i,
Cn1c(N)c(C(=O)CSc2nnc(C3CC3)n2Cc2ccccc2)c(=O)[nH]c1=O,i,
COC(=O)C1CCCN(C(=O)C2CCN(S(=O)(=O)c3ccc([N+](=O)[O-])cc3)CC2)C1 (centres undefined),i,
CCOC(=O)N1CCN(C(=O)C[C@H]2C[C@@]3(C(=O)OC)C(=C[C@H](COCc4ccccc4)O[C@@H]3C)N(Cc3ccccc3)C2=O)CC1,i,
Oc1ccc(CNc2ccccc2Br)c2cccnc12,14.2,TbREL1 confirm=i
CCOc1ccc(-n2c(SCC(=O)Nc3ccc4cn[nH]c4c3)nnc2-c2ccncc2)cc1,i,
c1ccc(-c2cnc(SCCN3CCOCC3)n2CC2CCCO2)cc1 (centres undefined),15,TbREL1 confirm=i
CCN(CC)C(=O)O[C@H]1CC[C@@]23CCCN2C(=O)CCC[C@H]3C1,i,
Cc1ccc(-n2c(SCC(=O)NN=Cc3c[nH]c4ccccc34)nnc2-c2ccccc2)cc1,i,
COc1cc([N+](=O)[O-])cc2cc(C(=O)N3CCN=C3c3ccccc3)c(=O)oc12,11,TbREL1 confirm=i
Cn1c(SCCc2ccccc2)nnc1-c1ccco1,i,
COc1ccc(-c2nnc(SCC(=O)Nc3ccc(S(=O)(=O)Nc4cc(C)nc(C)n4)cc3)n2-c2ccc(OC)cc2)cc1,i,
Cc1cc(Cl)c(OCCCn2cncn2)c(Br)c1,i,
CCCCCOc1ccc(C(=O)Nc2ccc(S(=O)(=O)Nc3cc(C)on3)cc2)cc1,i,
C=CCN=C1NC(c2ccccc2C(F)(F)F)C(C(=O)OC)=C(C)N1Cc1ccc(C(F)(F)F)cc1 (centres undefined),14,TbREL1 confirm=18
CCCOc1nccc2c1n(C)c(=O)n2C,i,
CCn1c2ccccc2c2cc(NC(=O)COC(=O)c3ccc(F)cc3F)ccc21,i,
CCCCN1CN2CCc3ccccc3C2CS1(=O)=O (centres undefined),i,
O=C(NCCc1ccccc1)O[C@H]1CC[C@@]23CCCN2C(=O)CCC[C@H]3C1,i,
Cc1cc(C(N)=O)c2ccccc2n1,i,
CCOc1ccccc1OCCN1CCC(Cc2ccccc2)CC1,i,
O=C(NCCc1ccccc1Cl)[C@@H]1CCCN1C(=O)[C@@H](NS(=O)(=O)c1ccc(F)cc1F)c1ccccc1,i,
Nc1ccc2nc(-c3cccnc3)[nH]c2c1,i,
O=C(CCn1nnc(-c2cccs2)n1)N1CCCC1,i,
SMILES,TbREL1 primary,others
Fc1ccccc1-c1n[nH]c(=S)n1N=Cc1ccc(OCc2ccccc2)cc1,i,
O=C1c2cc([N+](=O)[O-])ccc2-c2ncccc21,i,
CCOc1cccc(/C=N\NC(=O)Cc2cccs2)c1O,i,
CN(C)CCCN(C(=O)c1ccc(S(=O)(=O)N(C)C2CCCCC2)cc1)c1nc2ccc(F)cc2s1,11,TbREL1 confirm=i
COc1cc(NC(=O)c2[nH]c(C)c(C(C)=O)c2C)c(OC)cc1Cl,i,
Oc1ccc(-c2cn3c(n2)SCC3)cc1O,17,TbREL1 confirm=41
COCCCNC(=O)Cn1nc(Cc2ccncc2)c2ccccc2c1=O,i,
Oc1ccc(-c2ccccc2F)c2cccnc12,i,
COc1ccc(C[C@H]2CN3C(=NC[C@@H]3Cc3ccccc3)N2CCNC(=O)CCC2CCCCC2)cc1,20.9,TbREL1 confirm=17.8
O=C(O)CCC(=O)CCC(=O)c1ccccc1,i,
O=[N+]([O-])c1cccc(COc2ccc(CO)cc2)c1,i,
CCC(=O)c1ccccc1OCCCN1CCC(Cc2ccccc2)CC1,11.3,TbREL1 confirm=11.4
O=C(C1CCCN1S(=O)(=O)c1ccc(Br)s1)N1CCc2ccccc2C1 (centres undefined),i,
C=CCN1C/C(=C/c2ccccc2)N2C(=O)CC(c3ccccc3)N=C12 (centres undefined),i,
COC(=O)C1=C(C)N(Cc2ccc(C(F)(F)F)cc2)C(=NCc2ccccc2C(F)(F)F)NC1c1cccc(Cl)c1 (centres undefined),16,TbREL1 confirm=20
COc1ccc(F)c(-c2nc(CN3CCN(C(=O)c4ccco4)CC3)c(C)o2)c1,i,
Cc1ccc2c(n1)sc1c(-c3ccc(Br)cc3)c(C#N)c(N)nc12,i,
COc1ccc(-c2nc(CN3CCN(c4cc(C)nc(C)c4)CC3)c(C)o2)c2ccccc12,15,TbREL1 confirm=i
O=C1c2ccccc2-c2nccnc21,i,
Cc1ccc(C(=O)NC2CCCCN(C)C2=O)c(C)c1 (centres undefined),i,
COc1cccc(C(=O)NCCS(=O)(=O)NCc2ccc(Cl)cc2)c1,i,
Nn1c(SCC(=O)Nc2ccc(C(=O)O)cc2)nnc1-c1ccco1,i,
O=C(CN1C(=O)c2ccc([N+](=O)[O-])cc2C1=O)NCc1ccco1,12,TbREL1 confirm=i
C=CCN=C1NC(c2ccccc2C(F)(F)F)C(C(=O)OC)=C(C)N1Cc1cccc(C(F)(F)F)c1 (centres undefined),15,TbREL1 confirm=18
Cc1cccc(NC(=O)NN(C(=O)c2ccccc2Cl)C(C)(C)C)c1,i,
SMILES,TbREL1 primary,others
O=C(Nc1ccccc1)Nc1c(-c2ccccc2)nc2ncccn12,i,
CC1(C)C=Cc2ccc(O)c(C(=O)/C=C/c3ccccc3)c2O1,i,
CC[C@@]1(c2cccc(Cl)c2)C(=O)N(C(=O)OC(C)C)N1C(=O)OC(C)C,i,
COCCOc1ccc(C(F)(F)F)cc1NC(=O)CN1C(=O)NC(C)(c2ccc3c(c2)OCO3)C1=O (centres undefined),i,
O=C(C1CCCN1S(=O)(=O)c1ccccc1[N+](=O)[O-])N1CCN(c2ccccc2)CC1 (centres undefined),i,
CCCC/C=C1/C(c2ccccc2)N(Cc2ccc(OC)cc2OC)C2=NC(c3ccccc3)CC(=O)N21 (centres undefined),i,
COC(=O)c1ccc(S(=O)(=O)N2CCC(NC(=O)Cc3ccccc3)CC2)cc1,i,
